The sample as a whole holds a higher share of hits than the screen did.
BoNT-F LC inh: inhibitors of Botulinum neurotoxin F light chain protease | Multiplex microsphere protease cleavage assay, flow cytometry | inhibition, % at 10 µM | actives 0.22% (n = 360,000); in the data active means inhibition above about 35%, passing the limit was not always enough; inconclusive means no clear call, values can overlap the other calls; further: plate controls were buffer without enzyme for full effect and enzyme alone for no effect
BoNT-A LC inh2: blocks Botulinum neurotoxin A light chain protease | multiplex microsphere protease substrate cleavage, flow cytometry | inhibition, % at 10 µM | actives 0.17% (n = 360,000); further: plate controls were buffer without enzyme for full effect and enzyme alone for no effect
TcdB inh: TcdB glycohydrolase inhibition | TcdB glycohydrolase enzymatic assay, plate reader | inhibition, % at 9.99 µM | actives 0.24% (n = 350,000); in the data active means inhibition above about 10%
Anthrax LF prot: blocks Bacillus anthracis lethal factor protease. P15917. multiplex microsphere protease cleavage assay, LF. inhibition, % at 10 µM. actives 0.12% (n = 360,000). AID 588501; further: plate controls were buffer without enzyme for full effect and enzyme alone for no effect
Bead autofluor: flagged as autofluorescent in microsphere protease counterscreen. compound autofluorescence counterscreen, microsphere flow cytometry; stronger effect = higher value. fluorescence intensity (test concentration not listed). actives 3.1% (n = 360,000). AID 624483; in the data active means fluorescence intensity above about 16000; inconclusive means no clear call, values can overlap the other calls
* marks the source's active call; other numbers are inactive results; ? = inconclusive; · = no result given; ! = not active in a repeat. Unless noted, no stated cut-off is given here; in the data, active means inhibition above about 30%; inconclusive means no clear call, values can overlap the other calls; inactive means below that.

SMILES | BoNT-F LC inh | BoNT-A LC inh2 | TcdB inh | Anthrax LF prot | Bead autofluor
COc1cc(NC(=O)CSc2nc3[nH]ncc3c(=O)n2-c2ccccc2C)cc(OC)c1OC | -1 | 0 | 18* | 0 | 2201
COc1ccc(C2C(C#N)=C(N)Oc3cc(O)ccc32)cc1 (stereo unspecified) | ? | 0 | 2 | 7 | 3451
C=COCCNC(=O)C1CC(=O)N(c2ccc(C)cc2)C1 (stereo unspecified) | -7 | -1 | · | -6 | 24393*
CCOc1ccccc1NC(=O)CSc1nnc2c(CC)c(C)nc(N)n12 | -15 | -2 | · | -5 | 11678
COc1cccc(C(=O)CSc2nc3ccccc3n2CC(=O)N2CCOCC2)c1 | -6 | 0 | · | -2 | 9737
C#CCOC(=O)Nc1cccn(Cc2c(Cl)cccc2Cl)c1=O | -3 | -3 | · | -5 | 16958*
c1ccc(-n2ncc3c(N4CCCCC4)ncnc32)cc1 | 7 | 8 | 0 | 15 | 5347
O=C(CSc1nc(O)cc(=O)n1-c1ccccc1)NCc1ccccc1 | -1 | -2 | · | -1 | 16693*
N#C[C@H]1[C@@H](c2ccccc2-c2ccccc2F)[C@H](CO)N1C(=O)C1CC1 | · | · | 0 | · | ·
CCOC(=O)c1ccc(NC(=O)Cn2nnc(-c3ccc(F)cc3)n2)cc1 | -2 | -2 | · | 0 | 23033*
CC(C)c1nc2oc3ccccc3c(=O)c2c(=O)n1-c1ccccc1 | 4 | 6 | · | -17 | 17355*
O=C(C1=C[C@@H](c2ccc(Br)cc2)C[C@@H](OCCCCO)O1)N1CCCCCCC1 | · | · | -1 | · | ·
CCc1cc2c(=O)c(-c3nc4ccccc4n3C)c(COCC(=O)O)oc2cc1OC(=O)C(C)(C)C | -6 | -4 | · | 0 | 17668*
COc1cc(C2CC(=O)c3cnc(NC(=O)COc4ccccc4)nc3C2)cc(OC)c1OC (stereo unspecified) | 6 | 4 | · | -2 | 21520*
COC(=O)c1cc(OC)c(OC)cc1NC(=S)N1CCCC(CO)C1 (stereo unspecified) | 1 | 1 | · | 4 | 22143*
Cc1[nH]nc(N=CC2=C(O)CC(C)(C)CC2=O)c1-c1ccc(Cl)cc1 | -6 | ? | 1 | 3 | 20907*!
O=C(NCc1ccc(Cl)cc1)c1cc(-c2cccs2)on1 | 6 | 7 | · | -8 | 16902*
C[C@@H]1CN([C@H](C)CO)C(=O)Cc2cc(NC(=O)CCN3CCOCC3)ccc2O[C@H]1CN(C)Cc1ccccc1 | · | · | -9 | · | ·
CN1C(=O)C2C=CC1C1C(=O)N(c3ccccc3)C(=O)C21 (stereo unspecified) | 4 | 2 | · | -7 | 21330*
Cc1cc(C(=O)Nc2cccc3c2O[C@H](CN(C)Cc2ccccc2)[C@H](C)CN([C@H](C)CO)C3=O)n(C)n1 | · | · | -1 | · | ·
CNC(=O)C[C@@H]1CC[C@H]2[C@@H](COc3ccc(NC(=O)c4ccc(F)c(F)c4)cc3C(=O)N2C)O1 | · | · | -1 | · | ·
COc1ccc(-c2cc(C(=O)Nc3cccc(C(C)=O)c3)no2)cc1 | 1 | 1 | · | 2 | 19306*
CCOC(=O)c1cnc(-n2nc(C)cc2C)nc1N(CC)CC | 2 | ? | · | -12 | 18780*
CCOC(=O)c1ccc(NC(=O)COC)cc1 | 8 | 1 | · | -1 | 9164
COCC(=O)N1CCC2(CC1)CN(C(=O)CN1CCOCC1)[C@H](CO)c1c2c2ccc(OC)cc2n1C | · | · | -3 | · | ·
SMILES | BoNT-F LC inh | BoNT-A LC inh2 | TcdB inh | Anthrax LF prot | Bead autofluor
COCCN(C(=O)COC(=O)c1nc(Cl)ccc1Cl)c1c(N)n(Cc2ccccc2)c(=O)[nH]c1=O | 46* | 3 | 2 | -2 | 4829
O=C(C[C@@H]1CC[C@H]2[C@@H](COC[C@@H](O)CN2C(=O)c2ccccn2)O1)NC1CCC1 | · | · | 10* | · | ·
CN1CCN(CCCNC(=O)c2nnc(Cc3c(F)cccc3Cl)o2)CC1 | 9 | 10 | 0 | -9 | 18850*
CO[C@H]1CN(C)C(=O)c2cc(NC(=O)C3CC3)ccc2OC[C@@H](C)N(Cc2nccs2)C[C@H]1C | · | · | 0 | · | ·
Cc1ccc(S(=O)(=O)C(C#N)c2nc3ccccc3nc2N2CC(C)OC(C)C2)cc1C (stereo unspecified) | -4 | 0 | · | 3 | 17403*
Cc1ccc(Cn2nnc3c(=O)[nH]c(C4CCN(C(=O)Cc5cccs5)CC4)nc32)cc1 | 2 | 0 | 1 | 3 | 10571
O=C(NNC(=O)c1cc(OCC(F)(F)F)ccc1OCC(F)(F)F)c1cccc(C(F)(F)F)c1 | -2 | 0 | · | -2 | 2889
COc1cccc(CNC(=O)CCn2c(=O)oc3ccccc32)c1 | -4 | -3 | · | -3 | 25239*
Cc1cc2cc(C(c3nnnn3C(C)(C)C)N(Cc3ccco3)CC3CCCO3)c(=O)[nH]c2cc1C (stereo unspecified) | -3 | -1 | · | -3 | 9489
O=C(O)c1ccc(S(=O)(=O)N2CCC(c3nc(-c4ccccc4Cl)no3)CC2)cc1 | -1 | ? | · | -2 | 23179*
Nc1nonc1C(=O)OCC(=O)N1CCOCC1 | -5 | ? | · | -7 | 20876*
CCOC(=O)c1c(-c2cccs2)csc1NC(=O)c1ccco1 | 2 | -2 | · | -5 | 4706
CCCC(=O)Nc1ccc2c(c1)C(=O)N(C)[C@H]1CC[C@@H](CC(=O)NC3CCCC3)O[C@@H]1CO2 | · | · | -2 | · | ·
Cc1ccccc1CS(=O)(=O)CCC(=O)NCCCN1CCN(c2ccccc2F)CC1 | -3 | 1 | 0 | 3 | 2456
COc1cc(-c2noc(-c3cccs3)n2)cc(OC)c1OC | -1 | ? | · | 0 | 20254*
CCc1c(O)nc(SCC(=O)Nc2ccc(OC)cc2)n(C2CCCCC2)c1=O | -4 | -3 | · | -1 | 24511*
CC1(C)CC2(CC(C)(C(=O)CSc3nc4ccccc4s3)OC2=O)C(=O)O1 (stereo unspecified) | 0 | ? | · | -2 | 16350*
COc1ccc(CNC(=O)CCCn2c(SCC#N)nc3cc4c(cc3c2=O)OCO4)cc1 | 0 | 3 | · | -1 | 21923*
Nc1nc(SCC(=O)Nc2ccc(Br)cc2F)n[nH]1 | -10 | 0 | · | -1 | 2436
COc1ccc(CCN2C(=O)CC(Sc3ncccc3C(=O)O)C2=O)cc1OC (stereo unspecified) | 1 | 0 | · | 2 | 23415*
C=CCn1c(C)cc(C(=O)CSc2nc3ccccc3[nH]2)c1C | 1 | ? | · | -3 | 23335*
COc1ccc(-c2cc3c(c(-c4ccc(Oc5ccccc5)cc4)n2)[Si](C(C)C)(C(C)C)OC3)cn1 | · | · | 1 | · | ·
COc1ccccc1NC(=O)N[C@@H]1C=C[C@H](CC(=O)N2CCC(Cc3ccccc3)CC2)O[C@H]1CO | · | · | -9 | · | ·
CCOc1ccccc1N1CCN(Cc2cccc(OC)c2OC)CC1 | -3 | 0 | · | 0 | 16205*
COC(=O)c1ccccc1NS(C)(=O)=O | -8 | -2 | 2 | -4 | 4666
SMILES | BoNT-F LC inh | BoNT-A LC inh2 | TcdB inh | Anthrax LF prot | Bead autofluor
Cc1nc2ncnn2c(N2CCN(C(c3ccccc3)c3ccccc3)CC2)c1C | 0 | 2 | · | -1 | 18747*
CC1CCN(CC(=O)N2c3ccccc3CCc3ccccc32)CC1 | -1 | -1 | · | -6 | 16766*
c1ccc(-c2nnc3sc(-c4ccncc4)nn23)cc1 | -4 | 0 | · | -2 | 9878
C[C@@H]1CN([C@@H](C)CO)C(=O)c2cc(-c3ccccc3)cnc2O[C@@H]1CN(C)C(=O)c1ccccn1 | · | · | -1 | · | ·
O=C(NCc1ccc(F)cc1)C1CCCN(C(=O)Nc2ccccc2)C1 (stereo unspecified) | -1 | ? | · | -4 | 19569*
CN1CCN(S(=O)(=O)c2ccc(Cl)cc2)CC1 | -2 | 0 | -1 | -9 | 3891
Cn1cc(C[C@@H](N)C(=O)O)c2ccccc21 | · | · | 0 | · | ·
O=C(NC1CCCCCC1)c1ccc(S(=O)(=O)NCc2ccco2)cc1 | -1 | -1 | · | -1 | 23471*
